Giardia FBPA inh: Giardia lamblia aldolase inhibition | AID 2451 | A8B2U2 | Potency, µM (titrated, usually from 59.6 µM), without a hit: top-dose activity, negative = inhibition, most hits filed as inhibitors | 290,000 tested, 0.71% active | purified Giardia FBPA; note: potency is the fitted concentration of half-maximal effect; nearly all actives have a fitted effect of over 55% in size
Target sequence (A8B2U2 whole entry, looked up): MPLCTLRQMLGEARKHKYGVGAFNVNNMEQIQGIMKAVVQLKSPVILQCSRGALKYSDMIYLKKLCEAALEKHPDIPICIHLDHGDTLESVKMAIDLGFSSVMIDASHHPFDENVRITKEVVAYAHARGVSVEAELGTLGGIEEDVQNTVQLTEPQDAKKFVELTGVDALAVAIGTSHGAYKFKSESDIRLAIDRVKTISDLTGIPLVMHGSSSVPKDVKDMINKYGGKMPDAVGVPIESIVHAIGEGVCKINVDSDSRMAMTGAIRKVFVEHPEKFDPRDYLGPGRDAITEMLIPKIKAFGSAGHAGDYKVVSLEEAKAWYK
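40 nM FBPA preincubated 10 min at RT with compound (up to 57.5 uM final), then substrate plus GAPDH/TPI/NAD/arsenate coupling and diaphorase/resazurin added. Fluorescence read after 20 min at RT, 525/598 nm.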
Sm TGR inh: inhibitors of Schistosoma mansoni thioredoxin glutathione reductase; Q962Y6; purified TGR, DTNB reduction, TNB absorbance 405 nm; Potency, µM (titrated, usually from 114 µM), for the others: at the highest dose activity change, negative = inhibition, most hits filed as inhibitors; 360,000 tested, 3% active; note: potency is the fitted concentration of half-maximal effect; nearly all actives have a fitted effect of over 60% in size
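TGR 20 nM + NADPH 100 uM (dispensed conc.), cpd preinc 15 min RT; start with NADPH (500 uM addition) then DTNB (15 mM addition). Kinetic TNB absorbance, 405 nm filter. Four-parameter Hill fit across titration.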
Pf growth 48h: inhibits P. falciparum growth in the first generation, 48 h. P. falciparum luciferase growth in erythrocytes, 48 h. 310,000 tested, 5.9% active. Potency, µM (highest dose often 28.7 µM), without a hit: top-dose activity change, negative = inhibition, most hits filed as inhibitors; note: potency is the fitted concentration of half-maximal effect
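In quantitative HTS format, infected erythrocytes bearing luciferase-reporter parasites were treated for a single generation at 37 C. Luminescence after adding detection reagent served as the growth measure.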
HCMV antiviral: blocks human cytomegalovirus replication; HFF cells, HCMV-luciferase reporter, 72 h; stronger effect = lower value; activity change, negative = inhibition, % at 57.5 µM; 410,000 tested, 4.5% active; AID 1259415; in the data active = activity change below about -60%; inconclusive = no clear call, values can overlap the other calls; inactive = above about -39%
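Two-dose cell screen: HFF monolayers treated with compounds and infected with luciferase-expressing HCMV at 1 PFU/cell, 72 h at 37C, then lysed for luciferase measurement.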
Pf growth 96h: P. falciparum growth inhibition at 96 hours. P. falciparum luciferase reporter growth, 96 h. Potency, µM (top dose mostly 28.7 µM), for the others: at the top dose activity change, negative = inhibition, actives largely listed as inhibitors. 320,000 tested, 6.9% active. AID 504834; note: potency is the fitted concentration of half-maximal effect
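Delayed-death screen, second-generation endpoint: infected erythrocytes, 2% hematocrit, 0.05% parasitemia final; 96 hours at 37 C, 5% CO2; luciferase detection reagent; luminescence decrease equals reduced growth.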
An asterisk follows results filed as active; [ ] = dose if it differs, or a comment. Most compounds without a hit are left out; they make up all but 14% or so of the library. Unless noted, calls come from the whole dose curve; as a rule, active = well fitted curve in the direction sought with a large enough effect; inconclusive = small, poorly fitted or top-dose-only effect, or another doubt; inactive = no such curve, though single readings can be large; an effect the other way counts as inactive or inconclusive. % is set by controls: 0 for no effect and ±100 for the full control effect.

Screening CCOC(=O)N/N=C\c1ccc([N+](=O)[O-])o1 returned Giardia FBPA inh -5%, Sm TGR inh -29%, Pf growth 48h inconclusive, HCMV antiviral inconclusive and Pf growth 96h 8.3µM*.
Screening Cc1cc(C)cc(N(CC(=O)NCc2ccco2)C(=O)CCC(=O)Nc2ccccn2)c1 returned Giardia FBPA inh 12%, Sm TGR inh inconclusive, Pf growth 48h inconclusive, HCMV antiviral -32 and Pf growth 96h 50%.
`Cc1ncoc1C(=O)N1CCc2c([nH]c3ccccc23)C1C1CCCCC1` (stereo not given) gave Giardia FBPA inh -1%, Sm TGR inh -20%, Pf growth 48h 15µM*, HCMV antiviral 8 and Pf growth 96h inconclusive.
COc1cccc(C(c2c(NC(=O)c3ccco3)sc(C)c2C)N2CCOCC2)c1 (stereo not given) was read as Sm TGR inh 0%, Pf growth 48h 4.7µM*, HCMV antiviral -37 and Pf growth 96h 3.3µM*.
CCCCN(C(=O)c1ccccc1Cl)C(CC(C)C)c1nc2ccccc2[nH]1 (stereo not given) was read as HCMV antiviral -22.
For COc1ccc(Nc2nc(Nc3ccc(OC)cc3OC)nc(N3CCN(C)CC3)n2)c(OC)c1 the results were Giardia FBPA inh 2%, Sm TGR inh 5%, Pf growth 48h inconclusive, HCMV antiviral 14 and Pf growth 96h 0%.
`Cn1nnc(NC(=S)NC(=O)c2ccco2)n1` gave Giardia FBPA inh 1.3µM*, Sm TGR inh inconclusive, Pf growth 48h 27%, HCMV antiviral 8 and Pf growth 96h -8%.
`CCN(CC)c1ccc(C2C3CCCCC3(O)CCN2CC(=O)N2CCCCC2)cc1` (stereo not given) gave Giardia FBPA inh -4%, Sm TGR inh -4%, Pf growth 48h inconclusive, HCMV antiviral -8 and Pf growth 96h inconclusive.
For CCCc1cc(=O)[nH]c(SCC(=O)Nc2cc(S(=O)(=O)N3CCCCC3)ccc2C)n1 the results were Sm TGR inh -14%, Pf growth 48h inconclusive, HCMV antiviral -33 and Pf growth 96h inconclusive.
For O=C(c1ccc(CSc2nc3ccncc3[nH]2)cc1)N1CCCCC1 the results were Giardia FBPA inh -21%, Sm TGR inh -1%, Pf growth 48h 33%, HCMV antiviral 10 and Pf growth 96h 12µM*.
`O=C(O)Cc1sc(Nc2ccccc2)nc1-c1ccccc1` gave Sm TGR inh -16% and HCMV antiviral 7.
Screening CC1CCC(NC(=O)c2ccc(CSc3nc4ccncc4n3Cc3ccc(F)cc3)cc2)CC1 (stereo not given) returned Sm TGR inh 3% and HCMV antiviral -93*.
Screening Cc1ccc(S(=O)(=O)Nc2cc(C)c(O)c(Sc3n[nH]c(C)n3)c2)cc1 returned Giardia FBPA inh inconclusive, Sm TGR inh 45µM*, Pf growth 48h -16%, HCMV antiviral -40 and Pf growth 96h 2%.
For CCC(C)(C)n1nnnc1C(c1ccccc1)N1CCc2ccccc2C1 (stereo not given) the results were Giardia FBPA inh -1%, Sm TGR inh inconclusive, Pf growth 48h -25% and HCMV antiviral 7.
Screening Nc1nc(-c2ccc(NC(=O)c3ccco3)cc2)cs1 returned Giardia FBPA inh 1%, Sm TGR inh 12%, Pf growth 48h 11%, HCMV antiviral 15 and Pf growth 96h 123%.
For CN(C)S(=O)(=O)c1cccc(-c2cn3ccccc3n2)c1 the results were Giardia FBPA inh -1%, Sm TGR inh 0%, Pf growth 48h 18%, HCMV antiviral 26 and Pf growth 96h 10µM*.
Screening COc1ccc(-c2[nH]c(-c3ccc(C)cc3)nc2SCC(=O)NCc2ccco2)cc1OC returned Giardia FBPA inh -9%, Sm TGR inh -2%, HCMV antiviral 31 and Pf growth 96h 26%.
`N#CC(=Cc1ccc(O)cc1)C(N)=C(C#N)C#N` gave Sm TGR inh -6%, Pf growth 48h 0%, HCMV antiviral -37 and Pf growth 96h 3%.
Screening COc1ccccc1N(C)S(=O)(=O)c1ccc(Cl)c(C(=O)Nc2ccccc2N2CCOCC2)c1 returned HCMV antiviral 0.
For COc1ccc(S(=O)(=O)N(C)c2ccc(C(=O)N3CCC(C(N)=O)CC3)cc2)cc1OC the results were Giardia FBPA inh 4%, Sm TGR inh -33%, Pf growth 48h -1%, HCMV antiviral -100* and Pf growth 96h 2%.
COc1cccc(OC(=O)CSc2nnc(-c3cccs3)o2)c1 was read as Sm TGR inh -2% and HCMV antiviral 31.
`O=[N+]([O-])c1cccc(NC(=S)Nc2nc(-c3ccc(Cl)cc3Cl)cs2)c1` gave Sm TGR inh -2%, Pf growth 48h 5.9µM*, HCMV antiviral -87* and Pf growth 96h 0%.
Screening CCCCC(c1nnnn1Cc1ccco1)N1CCN(c2nc3ccccc3s2)CC1 (stereo not given) returned Giardia FBPA inh -1%, Sm TGR inh inconclusive, Pf growth 48h 9.3µM* and HCMV antiviral -21.
Screening CC(=O)Nc1cc(-c2ccc(N3CCN(C)CC3)cc2)cn2c(-c3cccc(C(C)=O)c3)cnc12 returned HCMV antiviral 31.
Screening Cc1ccc(NS(=O)(=O)c2ccc(C(=O)N3CCCN(C)CC3)cc2)cc1 returned Giardia FBPA inh 1%, Sm TGR inh -4%, Pf growth 48h -9%, HCMV antiviral -7 and Pf growth 96h -13%.
Screening CCOC(=O)c1sc(NC(=O)Cn2nnc3sc4c(c3c2=O)CCC(C(C)(C)C)C4)nc1C (stereo not given) returned Giardia FBPA inh -13%, Sm TGR inh -21%, Pf growth 48h 9.3µM*, HCMV antiviral 10 and Pf growth 96h 0%.
Screening COC(=O)c1cn(NC(=O)c2cc(OC)cc(OC)c2)c(=O)c2ccccc12 returned Giardia FBPA inh 2%, Sm TGR inh 27%, Pf growth 48h -8%, HCMV antiviral 8 and Pf growth 96h -23%.
Screening CC1(C)CC2CC(C)(CN2C(=O)c2cc(-c3ccc(O)cc3)on2)C1 (stereo not given) returned Giardia FBPA inh -5%, Sm TGR inh -6%, Pf growth 48h -6%, HCMV antiviral -61* and Pf growth 96h 13%.
`COc1ccc(NC(=S)/N=C(\N)Nc2nc(C)c3ccccc3n2)cc1` gave Giardia FBPA inh -8%, Sm TGR inh 10%, Pf growth 48h inconclusive, HCMV antiviral 47 and Pf growth 96h 2.9µM*.
For COc1ccc(NC(=O)c2cc(-c3cc(Cl)ccc3C)n[nH]2)c(OC)c1 the results were HCMV antiviral 12.
`C1=CC(Cc2cncs2)c2ccccc21` (stereo not given) gave Sm TGR inh 50µM*, Pf growth 48h -23%, HCMV antiviral inconclusive and Pf growth 96h inconclusive.
Screening O=C(N/C(=C\c1ccco1)C(=O)N1CCOCC1)c1ccc([N+](=O)[O-])cc1 returned Giardia FBPA inh 2%, Sm TGR inh -7%, Pf growth 48h 15%, HCMV antiviral -18 and Pf growth 96h 4.7µM*.
For O=c1cc(-c2ccc(F)cc2)oc2ccccc12 the results were HCMV antiviral 15.
